Here are results for two compounds from PubChem BioAssay (NCATS).

For experiment [1], the target named is Cytochrome P450 1A2 (Homo sapiens) (UniProt P05177). Nature of the experiment: p450-cyp1a2 (AID 410). Also: potency is read from the fitted curve at half-maximal effect. The procedure, abridged: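 Read-out is luminescence from luciferin produced by CYP1A2 demethylation of Luciferin-ME (100uM, at Km). Detection reagent stopped the 60 min NADPH-dependent reaction; signals were normalized to 57 uM furafylline.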
Sequence of Cytochrome P450 1A2 (Homo sapiens) (P05177 whole entry, looked up): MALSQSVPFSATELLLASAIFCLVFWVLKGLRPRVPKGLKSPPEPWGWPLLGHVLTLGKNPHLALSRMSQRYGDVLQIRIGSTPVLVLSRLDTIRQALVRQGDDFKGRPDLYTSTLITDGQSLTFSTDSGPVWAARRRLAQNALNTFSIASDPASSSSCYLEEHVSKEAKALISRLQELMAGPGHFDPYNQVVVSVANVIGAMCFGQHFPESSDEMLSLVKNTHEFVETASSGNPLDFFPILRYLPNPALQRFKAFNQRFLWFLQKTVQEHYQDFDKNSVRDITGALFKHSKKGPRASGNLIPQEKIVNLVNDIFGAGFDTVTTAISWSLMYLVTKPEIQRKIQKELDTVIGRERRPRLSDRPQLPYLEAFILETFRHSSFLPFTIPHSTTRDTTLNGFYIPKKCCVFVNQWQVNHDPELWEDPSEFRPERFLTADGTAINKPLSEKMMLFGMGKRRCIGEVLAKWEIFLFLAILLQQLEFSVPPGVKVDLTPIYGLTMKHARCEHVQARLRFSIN
Experiment [2] addresses Glucocorticoid receptor (Homo sapiens) (UniProt P04150). The experiment in a line: GR-GFP Redistribution (AID 450;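 active = compounds whose dose series gives a full or clear partial fitted curve of increased nuclear translocation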; also: potency is read from the fitted curve at half-maximal effect).
The target is the same in experiment [3]. Nature of the experiment: GR-EFC Redistribution (AID 451). Also: potency is read from the fitted curve at half-maximal effect. The following applies: CHO-K1 GR-EFC translocation, beta-gal luminescence, 2 h. The procedure, abridged:
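CHO-K1 cells stably expressing nuclear-localized β-gal enzyme acceptor and GR fused C-terminally to the enzyme donor fragment; ligand-driven nuclear translocation restores β-gal by complementation. Compounds titrated up to 46 uM final, 2 h at 37 °C; luminescence read.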

The target in experiment [4] is 3',5'-cyclic-AMP phosphodiesterase 4B (Homo sapiens) (UniProt Q07343). Nature of the experiment: qHTS Assay for Inhibitors of PDE-IV (AID 607; active = well fitted activation curve with a large enough effect in the main read-out, with a control signal flat, not every such curve was filed as active; also: % of control where 0% means no effect). The procedure, abridged:
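Cell-based read-out of cAMP via a modified cyclic nucleotide-gated channel and membrane potential dye (535/590 nm) in HEK293 cells expressing PDE4 endogenously. Compounds tested up to 22.9 uM final; 100 uM RO 20-1724 reference.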

Experiment [5] addresses DNA dC->dU-editing enzyme APOBEC-3G (Homo sapiens) (UniProt Q9HC16). The experiment in a line: qHTS for inhibitors of Vif-A3G interactions: Validation (AID 588379; active = well fitted curve in the direction sought with a large enough effect; an effect the other way counts as inactive or inconclusive; also: 0% is about no effect). The procedure, abridged:
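Yellow fluorescence (Ex 488, Em 500-530) of Vif-coexpressing HeLa A3G-eYFP cells, scanned by Acumen cytometer, reports blocked A3G degradation. Cells plated at 700/well overnight at 37 deg C before compound addition, then a further overnight compound incubation at 37 deg C.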

Experiment [6] addresses Androgen receptor (Homo sapiens) (UniProt P10275). Nature of the experiment: qHTS assay for small molecule agonists of androgen receptor signaling (AID 588515; active = well fitted curve in the direction sought with a large enough effect in the signal ratio, with a control signal flat; the % refers to the signal ratio; also: % is scaled to controls: 0 for no effect and ±100 for the full control effect). The following applies: AR-UAS-bla HEK293, beta-lactamase ratio, agonist 16 h; stronger effect = higher value. The procedure, abridged:
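Stimulation of an AR-responsive β-lactamase reporter in GripTite HEK293 cells was measured after 16 h compound exposure at 37 °C, via CCF4 fluorescence after 2 h RT. EC50 from Hill fits, normalized to R1881 at 30 nM.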

Experiment [7] shares this target. Nature of the experiment: qHTS assay for small molecule antagonists of androgen receptor signaling (AID 588516; active = well fitted curve in the direction sought with a large enough effect in the signal ratio, with a control signal flat, not every such curve was filed as active; the % refers to the signal ratio; also: % is scaled to controls: 0 for no effect and ±100 for the full control effect). The procedure, abridged: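 AR-UAS-bla-GripTite HEK 293 cells (2000/well, 5 h at 37 C) received compound titrations, then R1881 at 10 nM final; after 16 h at 37 C, CCF4 dye 2 h RT, beta-lactamase fluorescence read; IC50 from Hill fits.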
The target of experiment [8] is Bile acid receptor (Homo sapiens) (UniProt Q96RI1). Nature of the experiment: qHTS assay for small molecule antagonists of farnesoid X receptor signaling (AID 588526). Also: % is scaled to controls: 0 for no effect and ±100 for the full control effect. The procedure, abridged:
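Concentration-response titrations were fitted to the Hill equation for half-maximal inhibition and maximal response, with data normalised to 50 uM chenodeoxycholic acid and DMSO control wells. Cells: FXR-UAS-bla HEK293T, dialyzed FBS.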

Experiment [9] has as its target Glucocorticoid receptor (Homo sapiens) (UniProt P04150). Nature of the experiment: qHTS assay for small molecule agonists of glucocorticoid receptor signaling (AID 588532; active = well fitted curve in the direction sought with a large enough effect in the signal ratio, with a control signal flat; the % refers to the signal ratio;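 also: 100% = dexamethasone at 0.1 µM and 0% = DMSO only wells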). Particulars: HeLa MMTV-bla, beta-lactamase ratio, agonist, 18 h; stronger effect = higher value; percent of dexamethasone control, DMSO zero. The gist of the method: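 Titration series, up to 92 uM, applied to GRE-bla HeLa cells for 18 h at 37 C. Detection by CCF4 FRET substrate after 2 h at RT.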

The target in experiment [10] is Peroxisome proliferator-activated receptor gamma (Homo sapiens) (UniProt P37231). Nature of the experiment: qHTS assay for small molecule antagonists of peroxisome proliferator-activated receptor gamma signaling (AID 588537; active = well fitted inhibition curve with a large enough effect in the signal ratio, with a control signal flat, not every such curve was filed as active; the % refers to the signal ratio;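 also: reporter cells co-stimulated with 50 nM rosiglitazone agonist during compound treatment; % of control where 0% means no effect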). The gist of the method: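 HEK293 cells, PPAR-gamma-UAS-bla, 3000/well. Pre-incubation 6-6.5 h, 37 C. Compound titration with rosiglitazone 50 nM final, 16 h. CCF4 dye, 2 h RT, dual-emission fluorescence.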
Sequence of Peroxisome proliferator-activated receptor gamma (Homo sapiens) (P37231 whole entry, looked up): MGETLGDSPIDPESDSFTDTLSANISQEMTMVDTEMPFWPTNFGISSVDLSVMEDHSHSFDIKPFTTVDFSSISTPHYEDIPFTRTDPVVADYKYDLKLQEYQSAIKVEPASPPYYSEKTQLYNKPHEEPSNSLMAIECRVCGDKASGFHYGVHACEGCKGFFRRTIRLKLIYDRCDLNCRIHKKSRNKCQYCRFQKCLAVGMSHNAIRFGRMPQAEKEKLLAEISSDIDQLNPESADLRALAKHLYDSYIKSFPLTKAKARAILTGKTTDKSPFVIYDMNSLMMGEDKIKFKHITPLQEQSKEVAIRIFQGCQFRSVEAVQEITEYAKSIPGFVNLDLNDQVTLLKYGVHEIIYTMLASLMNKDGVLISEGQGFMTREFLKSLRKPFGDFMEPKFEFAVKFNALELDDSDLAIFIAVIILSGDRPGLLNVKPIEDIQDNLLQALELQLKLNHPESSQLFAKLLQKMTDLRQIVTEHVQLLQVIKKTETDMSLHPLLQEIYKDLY

For experiment [11], the target named is Vitamin D3 receptor (Homo sapiens) (UniProt P11473). Nature of the experiment: qHTS assay for small molecule agonists of vitamin D receptor signaling (AID 588543).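 Also: 0% = DMSO basal and 100% = reference agonist control.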 The gist of the method:
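GeneBLAzer VDR-UAS-bla HEK293T cells in 2% charcoal-stripped FBS medium were dosed with compound titrations for 16 h at 37 °C; CCF4 β-lactamase readout (405 nm ex, 460/530 nm em). EC50 and efficacy from Hill fits, normalized to 50 nM calcitriol (100%) and DMSO (0%).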

The target in experiment [12] is Thyroid hormone receptor beta (Homo sapiens) (UniProt P10828). The experiment in a line: qHTS assay for small molecule agonists of thyroid hormone receptor beta signaling (AID 588545).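 Also: 0% = DMSO only and 100% = 10 nM T3.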 The gist of the method: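 TR-UAS-bla-GripTite HEK 293 cells in medium with 2% charcoal/dextran FBS, 0.1 mM NEAA and 1 mM sodium pyruvate were treated with titrated compounds for 18 hrs at 37 C. Beta-lactamase reporter was read with CCF4 dye (ex 405, em 460/530 nm); EC50 from Hill fits.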
Sequence of Thyroid hormone receptor beta (Homo sapiens) (P10828 whole entry, looked up): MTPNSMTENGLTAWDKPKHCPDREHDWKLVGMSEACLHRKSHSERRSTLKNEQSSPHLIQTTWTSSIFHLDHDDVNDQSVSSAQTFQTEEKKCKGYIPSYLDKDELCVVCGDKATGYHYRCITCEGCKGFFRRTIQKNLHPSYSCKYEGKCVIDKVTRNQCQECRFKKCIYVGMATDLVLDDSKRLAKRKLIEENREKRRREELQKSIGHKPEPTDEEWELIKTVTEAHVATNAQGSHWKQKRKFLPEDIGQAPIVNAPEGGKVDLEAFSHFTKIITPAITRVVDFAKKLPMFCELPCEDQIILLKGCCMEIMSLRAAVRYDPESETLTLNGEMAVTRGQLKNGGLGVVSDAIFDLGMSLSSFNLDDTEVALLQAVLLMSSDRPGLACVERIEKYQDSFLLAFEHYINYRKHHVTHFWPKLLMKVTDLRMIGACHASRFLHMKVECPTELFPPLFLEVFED

A short description of experiment [13]: qHTS assay for small molecule antagonists of retinoid X receptor alpha signaling (AID 588546; active = well fitted inhibition curve with a large enough effect in the signal ratio, with a control signal flat, not every such curve was filed as active; the % refers to the signal ratio;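 also: cells stimulated with 9-cis-retinoic acid as agonist; % is scaled to controls: 0 for no effect and ±100 for the full control effect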). Particulars: HEK293T RXRa-UAS-bla, beta-lactamase ratio, antagonist mode; measured here: W530 green channel, cytotoxicity proxy. The procedure, abridged: (§1)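 Beta-lactamase reporter inhibition, read as CCF4 fluorescence ratio (ex 405, em 460/530 nm) after 2 h at RT. HEK293T UAS-bla cells, 2500/well, were stimulated with 9-cis-RA at 500 or 100 nM final alongside test compound for 18 h at 37 C.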

The target of experiment [14] is Retinoic acid receptor RXR-alpha (Homo sapiens) (UniProt P19793). The experiment is described as above. The following applies: HEK293T RXRa-UAS-bla, beta-lactamase ratio, antagonist mode. The procedure, abridged:
as §1

Experiment [15] concerns the target Thyroid hormone receptor beta (Homo sapiens) (UniProt P10828). Nature of the experiment: qHTS assay for small molecule antagonists of thyroid hormone receptor beta signaling (AID 588547; active = well fitted inhibition curve with a large enough effect in the signal ratio, with a control signal flat, not every such curve was filed as active; the % refers to the signal ratio). The following applies: TR-UAS-bla HEK293, beta-lactamase ratio, antagonist mode, 18 h. The procedure, abridged: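 TR-UAS-bla GripTite HEK293 cells in 2% charcoal/dextran FBS medium were preincubated 4 h at 37 C, given compound (0.59 nM to 92 uM) plus 0.4 nM T3 (final) for 18 h, then CCF4 for 2 h at RT; Hill fit gave IC50.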

Experiment [16] is described as follows: qHTS assay for small molecule agonists of the antioxidant response element (ARE) signaling pathway (AID 651741; active = well fitted activation curve with a large enough effect in the signal ratio; the % refers to the signal ratio; also: potency is read from the fitted curve at half-maximal effect). The procedure, abridged:
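Beta-lactamase reporter expression driven by the antioxidant response element in HepG2 cells was detected by fluorescence with LiveBLAzer B/G FRET substrate (2 h, room temperature) following 16 h compound treatment at 37 C.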

Experiment [17] in a line: qHTS assay for small molecule activators of the nuclear factor-kappa B (NF-kB) signaling pathway (AID 651749; active = well fitted activation curve with a large enough effect in the signal ratio; the % refers to the signal ratio; also: series mostly up to about 77 µM; % of control where 0% means no effect). Particulars: NF-kB-bla ME-180 cells, beta-lactamase FRET ratio, 16 h; stronger effect = higher value. The procedure, abridged: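 Beta-lactamase reporter expression, controlled by NF-kB response elements in ME-180 cells, was quantified fluorometrically via FRET disruption; cells at 2,000/well had been incubated with 23 nL test compound for 16 hr.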

The nature of experiment [18]: qHTS assay for environmental chemicals that activate the Aryl hydrocarbon Receptor (AhR) signaling pathway (AID 651777; active = well fitted curve in the direction sought with a large enough effect; an effect the other way counts as inactive or inconclusive; also: % of control where 0% means no effect; nearly all actives have a fitted effect of over 15% in size). The following applies: 1A2-DRE human hepatoma cells, luciferase, 24 h; activation: stronger effect = higher value. The gist of the method: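 Stable CYP1A2 promoter/DRE-luciferase human hepatoma line treated 24 hr; One-Glo luminescence, 30 min RT.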
Experiment [19] deals with Peroxisome proliferator-activated receptor alpha (Homo sapiens) (UniProt Q07869). The experiment in a line: qHTS assay for small molecule agonists of the peroxisome proliferator-activated receptor alpha (PPARalpha) signaling pathway (AID 651778; active = well fitted curve in the direction sought with a large enough effect; an effect the other way counts as inactive or inconclusive; also: % of control where 0% means no effect). The following applies: PathHunter PPARalpha complementation, chemiluminescence, 6 h; max response: stronger effect = higher value. The procedure, abridged:
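Cells plated at 2,000/well and held overnight at 37 C, 5% CO2, then compound added by pin tool for 6 hr; after PathHunter detection reagent and 60 min at room temperature, chemiluminescence from enzyme complementation was read.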

The nature of experiment [20]: qHTS assay for small molecule agonists of the antioxidant response element (ARE) signaling pathway measured by Nrf2-dependant transcriptional activity (AID 720636; active = well fitted curve in the direction sought with a large enough effect in the repeat runs; an effect the other way counts as inactive or inconclusive; also: % of control where 0% means no effect). The procedure, abridged: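 Reporter gene assay, HepG2 ARE-luc: 16 hr compound, 37 C, 5% CO2; read-out luciferase luminescence.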
Experiment [21] is described as follows: qHTS assay for small molecule agonists of the antioxidant response element (ARE) signaling pathway measured by Nrf2-dependant transcriptional activity - cell viability counter screen (AID 720653; active = well fitted curve in the direction sought with a large enough effect in the repeat runs; an effect the other way counts as inactive or inconclusive; also: % is scaled to controls: 0 for no effect and ±100 for the full control effect). Particulars: ARE-bla HepG2 viability, CellTiter-Glo ATP luminescence, 16 h; max response: stronger effect = lower value. The procedure, abridged: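 ARE-bla HepG2 cells (2,000/well) rested 5 hrs at 37C/5% CO2, then exposed to compounds in DMSO for 16 hrs. Viability was read in the same wells as intracellular ATP by luminescence, 30 min at room temperature after reagent addition.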

A short description of experiment [22]: qHTS assay for cell viability of HEK293 cells (AID 743288; active = well fitted curve in the direction sought with a large enough effect; an effect the other way counts as inactive or inconclusive; also: % is scaled to controls: 0 for no effect and ±100 for the full control effect; nearly all actives have a fitted effect of over 50% in size). The following applies: ATP luminescence (CellTiter-Glo), 18 h; max response: stronger effect = lower value. The procedure, abridged: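 After 18 h compound exposure at 37 C, parental HEK293 cells (2,000/well) are lysed with CellTiter-Glo and luminescence is read following 30 min at room temperature.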
A short description of experiment [23]: qHTS assay for cell viability of the p53RE-bla HCT-116 cell line (AID 743292; active = well fitted curve in the direction sought with a large enough effect; an effect the other way counts as inactive or inconclusive; also: % is scaled to controls: 0 for no effect and ±100 for the full control effect; nearly all actives have a fitted effect of over 55% in size). The procedure, abridged:
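Readout: CellTiter-Glo luminescence after 30 min RT. Treatment: compounds in DMSO, 16 h, 37 C. Cells: CellSensor p53RE-bla HCT-116, 4,000/well, preincubated 5 h.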

In experiment [24] the target is Nuclear receptor subfamily 1 group I member 2 (Rattus norvegicus) (UniProt Q9R1A7). Nature of the experiment: qHTS assay for small molecule activators of the rat pregnane X receptor (rPXR) signaling pathway (AID 651751; call rule not given here; also: 0% is about no effect). Particulars: rPXR reporter cells, luciferase (One-Glo), 24 h.
Sequence of Nuclear receptor subfamily 1 group I member 2 (Rattus norvegicus) (Q9R1A7 whole entry, looked up): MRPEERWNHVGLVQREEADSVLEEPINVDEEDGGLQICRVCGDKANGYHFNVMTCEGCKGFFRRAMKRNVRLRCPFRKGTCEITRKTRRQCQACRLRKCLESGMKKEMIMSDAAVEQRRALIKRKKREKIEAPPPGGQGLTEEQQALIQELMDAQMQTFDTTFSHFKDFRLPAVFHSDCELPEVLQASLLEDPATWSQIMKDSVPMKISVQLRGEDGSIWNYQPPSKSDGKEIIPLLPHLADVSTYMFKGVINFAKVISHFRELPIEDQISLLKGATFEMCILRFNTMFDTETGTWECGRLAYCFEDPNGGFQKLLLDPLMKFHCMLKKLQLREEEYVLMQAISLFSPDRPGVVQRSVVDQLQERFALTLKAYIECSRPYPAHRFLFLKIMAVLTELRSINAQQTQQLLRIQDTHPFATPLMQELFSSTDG
Experiment [25] can be described thus: qHTS assay for small molecule activators of the human pregnane X receptor (PXR) signaling pathway (AID 720659; call rule not given here; also: 0% is about no effect).
The target in experiment [26] is Mitogen-activated protein kinase 10 (Mus musculus) (UniProt Q61831). The experiment in a line: JNK3 AlphaScreen Assay (AID 530; active = well fitted curve in either direction with a large enough effect, not every such curve was filed as active). The procedure, abridged:
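Biotinylated GST-cJun(1-79) served as substrate for JNK3 in HepG2 lysates stimulated with IL-1beta and TNF-alpha. ATP was 10 uM final, pH 7.6. Ser73 phosphorylation was quantified by AlphaScreen (680 nm excitation).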

Experiment [27] deals with Cytochrome P450 2D6 (Homo sapiens) (UniProt P10635). Nature of the experiment: qHTS Assay for Inhibitors and Substrates of Cytochrome P450 2D6 (AID 891; active = well fitted curve in the direction sought with a large enough effect; an effect the other way counts as inactive or inconclusive;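 also: luciferin methyl ether substrate demethylated by CYP2D6 with NADPH regeneration; % is scaled to controls: 0 for no effect and ±100 for the full control effect; nearly all actives have a fitted effect of over 60% in size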). The gist of the method:
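Luminescent read-out of luciferin formed by 5 nM human CYP2D6 demethylating 30 uM Luciferin-ME EGE (Km level) over 60 min at room temperature after NADPH regeneration addition. Data normalized to full inhibition by 1.43 uM quinidine.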

Records with an inconclusive call do not appear. Active and inactive are the calls of the source. Unless noted, calls follow the shape of the full dose curve.

Sequence of Glucocorticoid receptor (Homo sapiens) (P04150 whole entry, looked up): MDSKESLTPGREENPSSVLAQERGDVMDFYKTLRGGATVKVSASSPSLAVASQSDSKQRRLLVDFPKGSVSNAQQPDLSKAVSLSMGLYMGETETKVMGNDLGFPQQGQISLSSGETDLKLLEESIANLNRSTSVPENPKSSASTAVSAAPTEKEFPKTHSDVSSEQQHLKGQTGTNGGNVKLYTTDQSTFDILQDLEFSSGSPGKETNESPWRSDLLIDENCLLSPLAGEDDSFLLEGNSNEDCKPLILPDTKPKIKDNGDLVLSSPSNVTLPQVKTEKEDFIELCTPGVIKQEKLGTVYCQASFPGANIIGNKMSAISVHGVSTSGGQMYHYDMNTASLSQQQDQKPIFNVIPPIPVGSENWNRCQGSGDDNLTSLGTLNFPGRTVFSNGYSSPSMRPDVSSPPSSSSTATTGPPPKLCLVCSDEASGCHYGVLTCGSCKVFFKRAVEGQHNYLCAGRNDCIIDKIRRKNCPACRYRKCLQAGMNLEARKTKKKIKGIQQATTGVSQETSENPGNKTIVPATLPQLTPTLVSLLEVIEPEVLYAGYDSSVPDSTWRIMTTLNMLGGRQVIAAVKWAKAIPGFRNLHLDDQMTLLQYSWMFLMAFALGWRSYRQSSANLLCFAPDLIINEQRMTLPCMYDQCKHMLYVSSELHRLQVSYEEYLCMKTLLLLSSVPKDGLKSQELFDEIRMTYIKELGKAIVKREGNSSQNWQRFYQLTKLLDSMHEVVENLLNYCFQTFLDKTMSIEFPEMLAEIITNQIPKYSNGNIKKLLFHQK
Sequence of Androgen receptor (Homo sapiens) (P10275 whole entry, looked up): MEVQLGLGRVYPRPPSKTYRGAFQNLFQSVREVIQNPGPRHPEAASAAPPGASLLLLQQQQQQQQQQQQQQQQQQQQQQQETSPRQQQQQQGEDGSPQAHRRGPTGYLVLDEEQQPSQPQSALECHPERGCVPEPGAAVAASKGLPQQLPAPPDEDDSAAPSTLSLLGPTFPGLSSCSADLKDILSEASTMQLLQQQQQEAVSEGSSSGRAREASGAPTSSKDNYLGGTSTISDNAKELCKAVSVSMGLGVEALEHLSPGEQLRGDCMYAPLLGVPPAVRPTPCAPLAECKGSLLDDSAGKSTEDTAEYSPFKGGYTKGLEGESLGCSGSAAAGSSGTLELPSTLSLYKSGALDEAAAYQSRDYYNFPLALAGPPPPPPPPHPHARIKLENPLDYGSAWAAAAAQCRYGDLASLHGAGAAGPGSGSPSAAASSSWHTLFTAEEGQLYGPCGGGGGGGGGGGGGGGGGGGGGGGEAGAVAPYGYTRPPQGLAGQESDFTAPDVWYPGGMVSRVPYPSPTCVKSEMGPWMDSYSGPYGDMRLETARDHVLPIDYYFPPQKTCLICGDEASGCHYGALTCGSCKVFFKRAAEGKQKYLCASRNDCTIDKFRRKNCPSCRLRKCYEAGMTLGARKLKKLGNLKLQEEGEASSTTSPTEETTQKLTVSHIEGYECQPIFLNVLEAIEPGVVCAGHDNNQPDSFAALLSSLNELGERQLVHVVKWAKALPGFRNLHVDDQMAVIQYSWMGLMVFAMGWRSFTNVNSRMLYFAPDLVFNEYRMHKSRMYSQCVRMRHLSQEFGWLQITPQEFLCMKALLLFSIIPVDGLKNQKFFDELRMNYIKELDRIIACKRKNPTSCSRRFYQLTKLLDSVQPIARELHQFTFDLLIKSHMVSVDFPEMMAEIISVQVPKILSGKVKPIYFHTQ
Sequence of Peroxisome proliferator-activated receptor alpha (Homo sapiens) (Q07869 whole entry, looked up): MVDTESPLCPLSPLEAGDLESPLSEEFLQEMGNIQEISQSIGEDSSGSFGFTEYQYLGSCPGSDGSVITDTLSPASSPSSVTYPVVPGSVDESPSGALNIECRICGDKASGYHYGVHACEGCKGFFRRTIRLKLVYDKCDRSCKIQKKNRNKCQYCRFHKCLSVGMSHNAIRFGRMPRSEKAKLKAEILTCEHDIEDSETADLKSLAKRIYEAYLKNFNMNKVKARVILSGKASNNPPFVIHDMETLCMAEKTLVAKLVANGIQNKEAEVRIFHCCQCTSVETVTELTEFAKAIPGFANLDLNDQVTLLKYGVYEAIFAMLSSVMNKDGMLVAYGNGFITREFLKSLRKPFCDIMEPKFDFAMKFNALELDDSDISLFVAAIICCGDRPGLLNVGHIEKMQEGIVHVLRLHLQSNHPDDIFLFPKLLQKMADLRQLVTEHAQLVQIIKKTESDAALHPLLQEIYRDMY
Sequence of Cytochrome P450 2D6 (Homo sapiens) (P10635 whole entry, looked up): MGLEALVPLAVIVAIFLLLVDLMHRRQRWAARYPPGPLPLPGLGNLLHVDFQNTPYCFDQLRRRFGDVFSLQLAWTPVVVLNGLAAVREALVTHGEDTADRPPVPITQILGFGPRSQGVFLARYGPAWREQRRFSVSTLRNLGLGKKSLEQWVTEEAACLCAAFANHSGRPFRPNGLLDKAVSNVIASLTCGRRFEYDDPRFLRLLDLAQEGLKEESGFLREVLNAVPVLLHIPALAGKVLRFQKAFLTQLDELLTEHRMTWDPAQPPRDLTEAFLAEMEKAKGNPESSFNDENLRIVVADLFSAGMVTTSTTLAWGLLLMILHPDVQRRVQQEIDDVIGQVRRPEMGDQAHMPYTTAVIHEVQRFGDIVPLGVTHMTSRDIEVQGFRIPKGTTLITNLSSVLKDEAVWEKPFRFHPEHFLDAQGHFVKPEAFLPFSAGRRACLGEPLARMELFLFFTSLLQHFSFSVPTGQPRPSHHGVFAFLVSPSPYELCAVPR
Sequence of Vitamin D3 receptor (Homo sapiens) (P11473 whole entry, looked up): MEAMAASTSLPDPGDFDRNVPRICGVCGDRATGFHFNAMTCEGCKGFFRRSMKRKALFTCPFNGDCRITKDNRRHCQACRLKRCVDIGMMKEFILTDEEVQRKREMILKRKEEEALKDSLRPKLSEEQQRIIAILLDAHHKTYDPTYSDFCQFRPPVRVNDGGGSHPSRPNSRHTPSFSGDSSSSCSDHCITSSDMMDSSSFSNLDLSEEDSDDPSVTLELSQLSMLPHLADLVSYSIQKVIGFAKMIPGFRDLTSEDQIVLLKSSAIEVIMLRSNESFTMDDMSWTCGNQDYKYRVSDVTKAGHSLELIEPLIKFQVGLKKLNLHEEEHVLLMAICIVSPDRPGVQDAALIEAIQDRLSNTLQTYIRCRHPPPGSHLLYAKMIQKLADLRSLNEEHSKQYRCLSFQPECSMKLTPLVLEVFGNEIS

Turning to `CC1(C)CCC(C)(C)c2cc(C(=O)Nc3ccc(C(=O)O)cc3)ccc21`, the Potency was 31.6 µM (active) in experiment [1], > 46 µM (inactive) in experiment [2], > 46 µM (inactive) in [3] and 61.1 µM (active) in experiment [16]. Moreover, the Potency entry in [4], in [8], in experiment [10], in experiment [20] and in [23] was “inactive” each time. For the same compound, the compound was classed as inactive in [5], in [7], in experiment [11], in [12] and in experiment [25]. Further, the activation was -12.7% (inactive) in experiment [6], -10.3% (inactive) in experiment [9], 1.76% (inactive) in experiment [17] and -0.1% (inactive) in experiment [18]. Moreover, the max response in experiment [13] is 2.34%; in [14], -51.1% (inactive); in [19], 0.0193% (inactive); in experiment [21] it was -7.97% (inactive); in experiment [22], 1.87% (inactive); in [24], -9.44% (inactive). In addition, the activity change % (negative = inhibition) in [15] is 15.7% (inactive).
Turning to `CC(C)C[C@H](NC(=O)[C@@H](NC(=O)N[C@@H](Cc1ccccc1)C(=O)O)[C@H]1CCN=C(N)N1)C(=O)N[C@H](C=O)Cc1ccccc1`, the Potency entry in [1], in [26] and in experiment [27] was “inactive” each time. Moreover, the Potency in [2] and in experiment [3] was > 46 µM (inactive) each time.
